# Screening results as filed in PubChem BioAssay.
# Sampled rows, rich in hits. Any-hit rate of the full collection: about 3.4%.
# EWS-Fli block – blocks EWS/Fli oncoprotein-driven transcription | A673 NR0B1-luciferase reporter, viability-normalised | inhibition, % at 12.6 µM | 0.67% of 350,000 active | AID 651661;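 active = mean inhibition of at least 50% after viability correction, with every replicate also passing that limit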;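 note: firefly luciferase signal divided by Alamar Blue viability fluorescence both relative to DMSO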
# PGC1a acetyl inh – lowers PGC1a acetylation signal in U2OS cells | AlphaScreen anti-acetyl-lysine; with virally co-expressed GCN5 acetyltransferase | inhibition, % at 15.6 µM | 0.17% of 350,000 active;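 active = every replicate shows inhibition of at least 40%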
# Ecoli rRNA inh – selective bacterial rRNA inhibition in E. coli | 1.6% of 350,000 active | E. coli WT GFP vs humanized-ribosome RFP mutants, fluorescence, 24 h; hits give low values; DMSO median 0, no signal -100 | GFP signal change (wild-type ribosome), % (test concentration not listed);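 active = significant combined selectivity score with lowered wild-type GFP, culture density cut under 30%, mutant RFP and density less affected; inactive = any of these conditions unmet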
# LGR2 inh – blocks bursicon-induced cAMP signaling via Drosophila LGR2 | HEK293 LGR2, CRE-luciferase, bursicon-stimulated, 4 h | inhibition, % at 9.99 µM | 0.35% of 380,000 active;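 active = drop in luminescence signal, shown as inhibition above about 50% in the replicate tests, limit read from the data, passing the limit was not always enough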;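 note: agonist challenge used bursicon conditioned medium at about half maximal strength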
# SIRT5 inh – inhibitors of human sirtuin-5 desuccinylase. Q9NXA8. Purified SirT5, succinyl-peptide AMC, trypsin-coupled fluorescence. inhibition, % at 15 µM. 1.1% of 330,000 active; in the data active = inhibition above about 15%
# Target sequence (Q9NXA8 whole entry, looked up): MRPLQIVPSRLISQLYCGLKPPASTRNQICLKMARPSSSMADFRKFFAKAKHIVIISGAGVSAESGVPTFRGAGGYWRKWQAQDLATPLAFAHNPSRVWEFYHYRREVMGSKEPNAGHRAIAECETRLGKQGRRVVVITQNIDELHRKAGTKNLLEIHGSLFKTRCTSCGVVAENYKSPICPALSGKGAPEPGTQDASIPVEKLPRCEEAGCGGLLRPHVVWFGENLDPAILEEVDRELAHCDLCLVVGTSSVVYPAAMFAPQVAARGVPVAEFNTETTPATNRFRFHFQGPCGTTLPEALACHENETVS
# PAX8 reporter – lowers PAX8-driven luciferase in RMG-I cells | RMG-I TPO-luciferase reporter, SteadyGlo, 24 h | inhibition, % at 12.6 µM | 1.2% of 360,000 active | AID 652154;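 active = mean replicate inhibition at least 60% with every replicate also reaching 60%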;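 note: luciferase light reporting Pax8 driven TPO promoter activity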
# A number is an active result; . = inactive; ? = inconclusive; / = no result shown.
SMILES,EWS-Fli block,PGC1a acetyl inh,Ecoli rRNA inh,LGR2 inh,SIRT5 inh,PAX8 reporter
C[C@H](CO)N1C[C@H](C)[C@@H](CN(C)S(=O)(=O)c2ccc(F)cc2)Oc2ccc(NC(=O)CCN3CCOCC3)cc2CC1=O,.,.,.,.,.,.
OCCOCCn1c(C(CO)Nc2nc(-c3cccc(Br)c3)cs2)nc2ccccc21 (centres undefined),.,/,.,.,/,.
CC(=O)Nc1ccc(N2C(=O)CSC2c2ccc([N+](=O)[O-])cc2)cc1 (centres undefined),.,.,.,.,27,.
Cc1ccc(S(=O)(=O)N[C@H]2C=C[C@@H](CC(=O)NCCN3CCCCC3)O[C@@H]2CO)cc1,.,.,.,.,.,.
CC(NC(=O)c1ccc(CS(=O)(=O)c2ccc(Cl)cc2)o1)c1ccc2c(c1)OCCO2 (centres undefined),.,.,-17,.,.,/
Nc1ccccc1N1C(=O)c2cccc3cccc(c23)C1=O,.,.,.,.,.,.
COc1cccc(N2CC(C(=O)Nc3nnc(SCC(=O)N4CCCC4)s3)CC2=O)c1 (centres undefined),.,.,.,.,17,/
C[C@@H]1CN([C@H](C)CO)C(=O)Cc2cc(NC(=O)Nc3cccc4ccccc34)ccc2O[C@@H]1CN(C)Cc1ccc2c(c1)OCO2,.,.,.,.,.,.
c1ccc(CNc2ncnc3scc(-c4cccs4)c23)nc1,.,.,-27,.,.,.
C[C@@H]1CCCCO[C@H](CN(C)S(=O)(=O)c2ccc(Cl)cc2)[C@@H](C)CN([C@@H](C)CO)C(=O)c2cc(NS(=O)(=O)c3ccc(Cl)cc3)ccc2O1,.,.,.,.,.,68
CC12CCC(C(=O)NCCc3ccccc3)(OC1=O)C2(C)C (centres undefined),.,.,.,.,15,.
OC[C@H]1[C@H](c2ccc(C#CC3(O)CCCC3)cc2)[C@H]2CN(Cc3cncnc3)CCCCN21,.,.,.,.,21.2,.
COc1cccc(/C=C2\SC(=S)N(CCCC(=O)N3CCCCC3CCO)C2=O)c1 (centres undefined),?,.,.,.,.,67
Cc1ccc(S(=O)(=O)Nc2ccc3c(c2)C(=O)N([C@H](C)CO)C[C@@H](C)[C@H](CN(C)S(=O)(=O)c2ccc(F)cc2)OCCCC[C@@H](C)O3)cc1,.,.,.,.,.,.
C[C@@H]1CN([C@H](C)CO)C(=O)Cc2cc(NC(=O)c3ccncc3)ccc2O[C@H]1CN(C)CC1CCCCC1,.,.,.,.,.,/
C[C@@H]1CN([C@@H](C)CO)C(=O)Cc2cc(NC(=O)Cc3cn(C)c4ccccc34)ccc2O[C@H]1CN(C)C,.,.,.,.,.,.
COc1ccc(C(=O)Nc2cccnc2Cl)cc1OC,.,.,.,.,.,.
O=C(C[C@H]1C=C[C@@H](NC(=O)c2cccc(F)c2)[C@@H](CO)O1)NCc1ccc(Oc2ccccc2)cc1,.,.,.,.,.,.
C[C@H](NC(=O)C[C@@H]1C[C@@H]2c3cc(NC(=O)C4CCOCC4)ccc3O[C@@H]2[C@H](CO)O1)c1ccccc1,.,.,.,.,.,.
C[C@@H](NC(=O)[C@H]1[C@H](CO)[C@H]2Cn3c(cccc3=O)[C@H]2N1CC1CCCCC1)c1ccccc1,/,.,.,.,.,/
CCCCc1c(O)nc(SCC(=O)N2CCOCC2)n(-c2ccc(C)cc2)c1=O,.,.,.,.,.,.
C[C@@H]1CN([C@@H](C)CO)C(=O)c2cc(-c3cccc(F)c3)cnc2O[C@H]1CN(C)C(=O)C1CC1,.,.,.,.,/,/
Cc1c(CC(=O)O)c(=O)oc2c(C)c3occ(-c4ccc(F)cc4)c3cc12,.,.,.,.,.,.
Cc1onc(-c2ccccc2Cl)c1C(=O)N1CCN(c2ccccc2)CC1,/,.,.,.,.,/
O=C(C[C@H]1C[C@@H]2c3cc(NS(=O)(=O)c4ccc(F)cc4)ccc3O[C@@H]2[C@@H](CO)O1)NCc1ccc(Oc2ccccc2)cc1,.,.,.,?,15.2,101.0
SMILES,EWS-Fli block,PGC1a acetyl inh,Ecoli rRNA inh,LGR2 inh,SIRT5 inh,PAX8 reporter
O=C(CCS(=O)(=O)c1ccccc1)N1CCCc2ccccc21,.,.,.,.,17.2,.
CCCC(=O)Nc1ccc2c(c1)C(=O)N(C)[C@H]1CC[C@@H](CC(=O)NCC3CCCCC3)O[C@@H]1CO2,.,.,.,.,.,.
O=[N+]([O-])c1cc([N+](=O)[O-])c(Oc2ccc(F)cc2F)cc1NN1CCCCC1,.,/,.,.,17,.
CCCNC(=O)Nc1ccc2c(c1)C(=O)N(C)C[C@H](OC)[C@H](C)CN(C(=O)C1CCC1)[C@@H](C)CO2,.,/,.,.,.,.
O=C(NC(=S)N1CCOCC1)c1cn(-c2ccccc2)nc1-c1ccccc1,.,.,-19.0,.,.,.
Cc1ccc(NC2=C/C(=N/S(=O)(=O)c3cccs3)c3ccccc3C2=O)cc1,.,/,/,/,.,.
CC(=O)c1cccc(-c2cnc3c(NC=O)cc(-c4ccccc4)cn23)c1,.,.,.,.,.,.
C[C@@H]1CN([C@@H](C)CO)C(=O)Cc2cc(NC(=O)Cc3cn(C)c4ccccc34)ccc2O[C@H]1CN(C)Cc1ccc(Oc2ccccc2)cc1,.,.,.,.,/,86
C[C@H](NC(=O)C[C@@H]1CC[C@H](NC(=O)Cc2ccccn2)[C@H](CO)O1)c1ccccc1,.,.,.,.,.,.
C[C@@H]1CCCCO[C@@H](CN(C)Cc2ccc3c(c2)OCO3)[C@@H](C)CN([C@H](C)CO)C(=O)c2cc(NC(=O)Nc3ccc(C(F)(F)F)cc3)ccc2O1,.,.,.,.,.,.
O=[N+]([O-])c1c(C(Cl)Cl)nn(-c2ccccc2)c1N1CCCC1,.,.,-43.4,.,.,/
C/C=C/c1ccc([C@H]2[C@@H](CO)N(C(=O)C3CC3)C23CN(S(=O)(=O)CC)C3)cc1,.,.,.,.,.,.
COc1ccc(-n2nc(C#N)c(Cl)cc2=O)cc1,52.5,89.9,-43.1,105.0,.,105.2
Cc1cc2oc(C(=O)Nc3ccc(S(=O)(=O)Nc4onc(C)c4C)cc3)cc(=O)c2cc1Cl,.,.,-30,.,.,.
CC(=O)NCc1ccc(C(=O)CN2C(=O)NC3(CCCCC3C)C2=O)s1 (centres undefined),.,/,.,.,15,.
CN(C)C(=O)c1cccc(-c2ccc(C3[C@@H]4CN(S(=O)(=O)c5cccc(Cl)c5)C[C@H]3N4)cc2)c1 (some centres undefined),.,.,.,.,/,.
CO[C@H]1CN(C)C(=O)c2cc(NC(=O)c3ccc(F)cc3)ccc2OC[C@H](C)NC[C@@H]1C,.,.,.,.,/,.
COc1ccc(OCC(=O)Nc2nccs2)cc1,.,.,.,66.1,.,.
CC1=C(C(=O)OC2CCCCC2)C(c2ccccc2)NC(=O)N1 (centres undefined),.,.,.,.,.,.
Nc1ccc2c(S(=O)(=O)O)cccc2c1S(=O)(=O)O,.,.,.,.,/,.
CCCNC(=O)N(C)C[C@@H]1Oc2ncc(Br)cc2C(=O)N([C@H](C)CO)C[C@H]1C,.,.,.,.,.,.
